Drawing on PubChem BioAssay (NCI), this text covers growth for 13 molecules.

This is part of a sample that, as a whole, favours compounds with a hit. Of some 83,000 tested, about 20% had one in any assay.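 Results are percent growth after 48 hours of single-concentration exposure. 100 means growth as in untreated cells, lower positive values show inhibition; negative values down to -100 show cell death.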 Values without a mark were called inactive. Active and inactive are the calls of the source. Rule for the calls: active = growth percent below 10; inactive = the rest.

What all share (assay): NCI-60 one-dose screen, 48 h (100 = growth as untreated, 0 = no growth, -100 = all killed)
Common to all, as to settings: 10 µM unless noted

Experiment [1] relates to NCI-H23 lung.
Experiment [2] has as its system NCI-H226 lung.
Experiment [3] deals with NCI-H322M lung.
For experiment [4], the system named is HOP-62 NSCLC.
For experiment [5], the system named is NCI-H460 lung.
Experiment [6] relates to HOP-92 NSCLC.
Experiment [7] concerns NCI-H522 lung.
The test system of experiment [8] is A549/ATCC NSCLC.
The subject of experiment [9] is 786-0 renal.
Experiment [10] concerns COLO 205 colon.

Consider `CCCCCC1CCCCN1C(=O)OCC` (stereo not given), for which the growth in experiment [1] was 106%; in experiment [2], 122%; in experiment [3] it was 112%; in experiment [4], 117%; in [5], 108%; in experiment [6], 75.9%. Besides, the growth is 98.2% in [7], 105% in experiment [8], 88.2% in experiment [9] and 101% in experiment [10].

`C=C(C)[C@@H]1CC[C@]2(C(=O)O)CC[C@]3(C)[C@H](CC[C@@H]4[C@@]5(C)C/C(=C/c6ccc(OC)cc6)C(=O)C(C)(C)[C@@H]5CC[C@]43C)[C@@H]12`: the growth in experiment [1] is 8.25% (active); in experiment [2], 25%; in experiment [3], 30.4%; in experiment [4], 23.8%; in experiment [5] it was 1.81% (active); in experiment [6], 18.9%. Also, the growth is 12.7% in experiment [7], 16.8% in [8], 25.1% in [9] and 2.57% (active) in experiment [10].

For `COc1cc(C(=O)/C=C/c2cc(-c3ccc4c(c3)OCO4)n[nH]2)cc(OC)c1OC`, the growth in experiment [1] was 24.5%; in experiment [2] it was 38.1%; in [3], 19.3%; in experiment [4], -22.7% (active); in experiment [5], -55.2% (active); in [6] it was 73%. Further, the growth in experiment [7] was 17.4%; in [8] it was 28.8%; in experiment [9], 12.8%; in experiment [10], 32.3%.

For the molecule `CCN1CCN(C(=O)[C@]23CCC(C)(C)C[C@H]2C2=CC[C@@H]4[C@@]5(C)CC/C(=N/O)C(C)(C)[C@@H]5CC[C@@]4(C)[C@]2(C)CC3)CC1`, the growth in [1] is 69.7%; in experiment [2], 66.5%; in experiment [3] it was 86.1%; in experiment [4] it was 76.9%; in experiment [5], 72%; in experiment [6] it was 52.7%. Moreover, the growth was 45.2% in experiment [7], 74% in experiment [8], 57.5% in experiment [9] and 87.9% in experiment [10].

With `N#CC1c2ccccc2-c2ccccc2N1C(=O)c1ccccc1` (stereo not given), the growth was 22.6% in [1]; 17.8% in [2]; 57% in experiment [3]; 48.7% in experiment [4]; 18.1% in experiment [5]; 45.2% in [6]. The growth in experiment [7] is 14.5%; in experiment [8], 31.8%; in [9], 17%; in experiment [10], -1.39% (active).

As for `Nc1ccc(Cl)cn1`, the growth in experiment [1] is 97.7%; in [2], 95%; in experiment [3] it was 104%; in experiment [4] it was 95%; in [5], 105%; in [6], 87%. Further, the growth is 82.9% in experiment [7], 87.7% in experiment [8], 106% in experiment [9] and 108% in experiment [10].

As for `O=C(CCCCCn1c2ccccc2c2c3c(c4c5ccccc5[nH]c4c21)C(=O)N(O)C3=O)N1CCOCC1`, the growth was 52% in experiment [1]; 19.1% in experiment [2]; 74.4% in experiment [3]; 11.6% in experiment [4]; 35.8% in experiment [5]; 89.8% in [6]. In addition, the growth was 9.19% (active) in experiment [7], 91.4% in experiment [8], 80.3% in experiment [9] and 62% in experiment [10].

`Cc1csc(Nc2nc(-c3cccc(Br)c3)nc(C(Cl)(Cl)Cl)n2)n1`: the growth is 85.6% in experiment [1]; 110% in experiment [2]; -29.9% (active) in [3]; 34% in experiment [4]; 9.54% (active) in [5]; 51.2% in experiment [6]. In addition, the growth in experiment [7] is 97.1%; in experiment [8], 5.62% (active); in experiment [9], 75.2%; in experiment [10] it was 4.32% (active).

Turning to `Cn1cc(-c2csc(-c3cn(CCCN4CCCCC4)c4ccc(Br)cc34)n2)c2cccnc21`, the growth is 43.3% in experiment [1]; 75.9% in [2]; 49.7% in [3]; -56.5% (active) in [4]; -66.8% (active) in [5]; 31.5% in [6]. In addition, the growth in experiment [7] was 11.7%; in [8], -49% (active); in experiment [9] it was -75.9% (active); in experiment [10], -79.5% (active).

Regarding `O=C(/C=C/c1ccc2ccccc2c1)Nc1ncc(Cc2ccccc2)s1`, the growth in [1] is 80.3%; in experiment [2], 46%; in experiment [3] it was 46.3%; in [4] it was 56.7%; in [5] it was 30.8%; in [6] it was 78.2%. In addition, the growth was 72.8% in experiment [7], 21.6% in [8], 34.2% in [9] and 55.8% in [10].

As to `C=C(C)[C@@H]1CC[C@]2(CN)CC[C@]3(C)[C@H](CC[C@@H]4[C@@](C)(CCCN)[C@H](C(=C)C)CC[C@]43C)[C@@H]12`, the growth in [1] was 91.1%; in experiment [2] it was 90.6%; in [3], 90.2%; in [4] it was 90.6%; in experiment [5] it was 94.7%; in experiment [6], 67.4%. The growth in [7] was 94%; in experiment [8], 82.7%; in experiment [9] it was 81.8%; in [10], 34.5%.

For the molecule `O=C1NC(=Nc2ccc(S(=O)(=O)Nc3nccs3)cc2)S/C1=C\c1coc2ccccc2c1=O`, the growth in experiment [1] is 100%; in experiment [2] it was 97.8%; in experiment [3] it was 101%; in [4], 99.5%; in experiment [5] it was 101%; in experiment [6], 95.3%. In addition, the growth was 103% in [7], 99.7% in [8], 111% in [9] and 113% in [10].

Regarding `N#C/C(=C\c1ccc(-c2ccc(Cl)cc2)o1)c1nc(-c2ccco2)cs1`, the growth is 93.9% in experiment [1]; 89.3% in [2]; 91.6% in [3]; 97.5% in experiment [4]; 96% in experiment [5]; 85.8% in [6]. Also, the growth in experiment [7] is 90.6%; in [8], 91.9%; in experiment [9], 104%; in experiment [10], 109%.
